Shown are actives, neighbours in structure and some others; about 4.8% of the full set was active somewhere.
hcDAF12 agonist – activators of H. contortus DAF-12 nuclear receptor; activation, % at 6.8 µM; 370,000 compounds, 1.4% hits; AID 652067; HEK293 hcDAF-12 lit1-tk-luc reporter, luminescence; 0% DMSO, 100% Δ7-dafachronic acid;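 active = activation above the mean of all tested compounds plus 3 SD, cut at about 5.5% in these data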;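 note: 100% = response to 3 µM Δ7-dafachronic acid high control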
ssDAF12 agonist – activators of S. stercoralis DAF-12 nuclear receptor | HEK293 ssDAF-12/GRIP1 lit1-tk-luc reporter, luminescence; % of 3 µM dafachronic acid response | activation, % at 6.8 µM | 370,000 compounds, 1% hits;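 active = activation above the mean over all tested compounds plus 3 SD, cut at about 0.9% in these data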;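 note: 0% = DMSO-only wells and 100% = 3 µM delta7-dafachronic acid wells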
DAX1 inh-1 – DAX1 (NR0B1) inhibition, primary screen. 370,000 compounds, 1.1% hits. inhibition, % at 6.8 µM. AID 652010. HEK293T StAR-luciferase reporter, SF-1/DAX-1 repression relief;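 active = inhibition above the mean over all tested compounds plus 3 SD, cut at about 3.6% in these data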;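 note: 0% = DAX-1 cells with DMSO and 100% = cells lacking DAX-1 with DMSO; higher inhibition means more luminescence from relief of DAX-1 repression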
DAX1 inh-2 – inhibits human nuclear receptor DAX1. P51843. inhibition, % at 6.75 µM. HEK293 Gal4-DAX1 luciferase reporter, luminescence. AID 504766. 340,000 compounds, 0.99% hits;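 active = inhibition above the mean over all tested compounds plus 3 SD, cut at about 4.2% in these data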;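 note: 0% = DAX1-transfected cells with DMSO and 100% = empty-vector control cells with DMSO; inhibition shows as a rise in luminescence from relieved DAX1 repression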
Target sequence (P51843 207-470 limits assumed): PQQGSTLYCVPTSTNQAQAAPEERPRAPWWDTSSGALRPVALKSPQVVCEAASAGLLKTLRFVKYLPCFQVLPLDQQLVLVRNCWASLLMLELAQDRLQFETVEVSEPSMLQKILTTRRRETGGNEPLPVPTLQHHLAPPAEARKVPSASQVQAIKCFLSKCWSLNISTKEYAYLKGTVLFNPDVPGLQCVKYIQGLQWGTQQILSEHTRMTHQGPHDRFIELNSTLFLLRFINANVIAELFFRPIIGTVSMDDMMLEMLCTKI
Rev-erbA mod – modulators of human Rev-erb alpha DNA binding. activity, % at 10 µM. Rev-erbα–FITC-DNA binding, fluorescence polarization, 90 min. P20393. 370,000 compounds, 0.79% hits;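 active = activity above about 14%, limit read from the data; passing the limit was not always enough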;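 note: 0% = DMSO wells with 35 nM protein and 100% = DMSO wells with 750 nM protein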
hgDAF-12 ag – agonists of H. glycines DAF-12 nuclear receptor; HEK293 GAL4-hgDAF12 UAS-luciferase reporter, agonist luminescence; normalized to butyrate control; 370,000 compounds, 1.8% hits; activation, % at 6.8 µM; AID 687014;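 active = activation above a cutoff set at the mean of all screened compounds plus 3 SD, cut at about 10% in these data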;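 note: 0% = DMSO wells and 100% = sodium butyrate wells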
hgDAF12 conf – hgDAF-12 agonism, confirmation assay | AID 743050 | shares compounds with hgDAF-12 ag | activation, % at 6.8 µM | HEK293 GAL4-hgDAF12 luciferase reporter, agonist mode; percent of butyrate response | 3,300 compounds, 80% hits;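 active = mean activation over triplicate wells above the hit cutoff derived from the earlier primary screen, cut at about 11% in these data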;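 note: 0% = DMSO low control and 100% = 2 mM sodium butyrate high control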
LXR ag 2 – activates human LXR-beta, counter-screen for DAF-12 agonists; shares compounds with hgDAF-12 ag; HEK293 Gal4-LXR luciferase reporter, 24 h; activation, % at 6.8 µM; 3,300 tested, under 10 active; AID 743051;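 active = mean activation of the triplicate above a set limit carried over from the primary screen, none filed active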
* = called active by the depositor; . = not tested or not shown.

SMILES	hcDAF12 agonist	ssDAF12 agonist	DAX1 inh-1	DAX1 inh-2	Rev-erbA mod	hgDAF-12 ag	hgDAF12 conf	LXR ag 2
C/C(N)=C(/C#N)C(=O)CSc1nnc(Nc2ccccc2C)s1	0	-1	0	1	-2	2	.	.
CC(=O)C(/C=N/c1cc(-c2ccc(C)cc2)nn1-c1ccccc1)=C(\C)O	5.6*	1.1*	3	1	0	19*	10	0
CCOC(=O)c1[nH]c(C)c(C(=O)OCc2ccc(C)cc2)c1C	1	-1	0	-2	1	0	.	.
COc1ccc(-c2noc(C3CCCN(C(=O)NC4CCC(C)CC4)C3)n2)cc1 (stereo not drawn)	0	-1	4	.	0	14*	2	0
CC(=O)Nc1cccc(-c2nc3ccc(NC(C)=O)cc3s2)c1	4	1	1	1	1	19*	12*	1
COc1cc(/C=C/c2cc[n+](C)cc2)ccc1OCC(=O)Nc1ccccc1	1	-1	0	2	-3	1	.	.
CCn1c(SCC(=O)N2CCCCC2)nc2c([nH]c3ccccc32)c1=O	2	0	1	2	-6	4	.	.
COc1ccc(C(=O)N/N=C/c2sc3ccccc3c2O)cc1	.	.	.	0	.	.	.	.
CCN(C(=O)COC(=O)c1cc(-c2ccccc2)nc2c1c(C)nn2-c1ccccc1)C1CCS(=O)(=O)C1 (stereo not drawn)	0	-1	-1	0	0	0	.	.
COc1ccc(N2Cc3ccccc3C2)cc1Cl	0	0	-2	0	-1	14*	6	0
CC(=O)c1sc(N/N=C\c2ccc(N(C)C)cc2)nc1C	3	0	2	4.5*	-2	14*	16*	1
O=C(O)C1CCCN1C(=O)c1cccc(Cl)c1 (stereo not drawn)	2	-1	0	.	-4	-2	.	.
N#Cc1c(NC(=O)c2cnccn2)sc2c1CCCC2	4	-1	-1	2	1	14*	13*	0
CC1=NN(c2ccccc2)C(=O)/C1=C/c1ccc(Cl)cc1	3	0	0	1	4	-1	.	.
CCOC(=O)/C=C/c1cccc(OC)c1O	2	1	3.8*	.	-1	14*	14*	0
c1ccc(COc2ccc(OCCCCN3CCCC3)cc2)cc1	4	-1	2	1	-1	14*	14*	1
CC(C)(C)NCC(O)COc1cccc2c1CCCC2=O (stereo not drawn)	.	.	.	.	8	.	.	.
COC(=O)[C@]12C[C@H](CC(=O)N3CCC(c4ccccc4)CC3)C(=O)N(Cc3cccc4ccccc34)C1=C[C@H](C(C)C)O[C@@H]2C1CC1	-1	0	0	.	-7	-1	.	.
COc1ccc(OCC(=O)Nc2ccc(S(=O)(=O)Nc3cc(C)on3)cc2)cc1	1	0	1	-1	0	-1	.	.
CC(C)c1ccc(NC(=O)Nc2cnccn2)cc1	0	-1	3	0	3	16*	14*	1
COc1ccc(CNCC#CC2=CCCCC2)c(OC)c1	-1	-1	1	.	0	3	.	.
CN1CCN(S(=O)(=O)c2cc([N+](=O)[O-])ccc2Cl)CC1	-1	-2	0	2	1	-2	.	.
O=C(O)c1ccc2c(c1)C(=O)N(c1cccc(-c3nc4ccccc4s3)c1)C2=O	0	-1	1	1	-9	16*	3	0
O=C(NCCc1ccccc1)NC1CCCCC1	5	0	3	1	-3	14*	10	1
O=C(NNC(=O)c1ccc2nc[nH]c2c1)c1ccccc1	-1	-2	0	0	1	-1	.	.
SMILES	hcDAF12 agonist	ssDAF12 agonist	DAX1 inh-1	DAX1 inh-2	Rev-erbA mod	hgDAF-12 ag	hgDAF12 conf	LXR ag 2
Cc1ccc(-c2cc(N)n(-c3ccc(F)cc3)n2)cc1	5	-1	4.3*	1	-1	15*	10	1
CCCCc1ccc(Nc2ncnc3nc[nH]c23)cc1	3	0	3	2	0	13*	8	0
O=C(Nc1nc2ncccn2c1-c1ccc(C(F)(F)F)cc1)c1ccc(F)cc1	-1	-1	-1	.	3	0	.	.
CC(C)n1c(-c2ccc(N(C)C)cc2)nc2ccccc21	5.8*	1	3	1	5	16*	7	0
Cc1cnc(C(=O)Nc2ccc3c(c2)CCC3)cn1	4	0	4.1*	1	0	14*	17*	1
Fc1ccc2nc(Nc3ccccc3)sc2c1	4	-1	3	2	-1	19*	14*	1
CCCCNC[C@@]12CO[C@H](c3ccc(Cl)cc3)N1[C@@H](c1ccc(Cl)cc1)SC2	0	1	1	.	3	0	.	.
O=C(N/N=C/c1cccc(F)c1)c1ccc(Cl)cc1	2	0	3.7*	3	-1	18*	12*	0
CCOC(=O)Cn1c(-c2ccccn2)nc2ccccc21	-2	-1	-1	0	2	2	.	.
CC1CCc2c(C(=O)NCc3ccccn3)csc2C1 (stereo not drawn)	4	-1	2	1	-3	17*	7	0
[O-]/[N+](=C\C=C\c1ccccc1)c1ccccc1	4	0	1	3	3	14*	14*	0
C=CCOC(=O)N[C@H](c1ccc2ccccc2c1)[C@H](C)/C=C/CC(=O)OC	0	-2	0	.	-2	1	.	.
CCOC(=O)c1[nH]c(C)c(C(=O)NCc2ccccn2)c1C	-1	-1	-1	0	-1	1	.	.
COC(=O)C1=C(C)N(Cc2ccccc2C(F)(F)F)C(=NCc2ccccc2)NC1c1cccc(F)c1 (stereo not drawn)	1	-1	0	.	-4	-1	.	.
O=C(O)c1cc2c(o1)CCC/C2=N\O	0	-2	0	1	-3	1	.	.
COc1cccc(Cn2cc(COC(=O)NCC(C)C)nn2)c1	0	0	-1	.	3	3	.	.
CC(=O)c1ccc(NCCCN2CCC(C(O)(c3ccccc3)c3ccccc3)CC2)cc1	0	-1	1	.	4	0	.	.
COc1ccccc1CC(=O)NC1CCCCCC1	-1	-2	0	0	-1	13*	1	0
CCOC(=O)[C@]12CCCC3=C1N(CCC3)C(=O)[C@@H](CC(=O)NCCC(C)C)C2	-3	-1	0	.	-4	1	.	.

Source: PubChem (several laboratories)
